Assay results reported in PubChem BioAssay (NCATS).
Records with an inconclusive call do not appear. A number with no mark means an inactive call. Active and inactive are the calls of the source. Calls follow the shape of the dose curve; as a rule, active = well fitted inhibition curve with a large enough effect; inconclusive = small, poorly fitted or top-dose-only effect; inactive = no such curve, though single readings can be large or run the other way.

Experiment: BET inhibitor-based combinations targeting novel dependencies in MECOM-rearranged (r) AML: SET-2 cell line (AID 2202231);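 as to viability: plate controls were DMSO treated cells for no effect and wells without cells for full effect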
Conditions: SET-2 AML cells viability, CellTiter-Glo luminescence, 48 h; viability: stronger effect = lower value, concentration not given here
Procedure, shortened: (§1)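 500 cells/well; 11-pt dose curve; 48 h, standard incubator; CellTiter-Glo luminescence after 15 min RT; DMSO/empty-well normalization; AUC plus Z-AUC (mean-centered within each line).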
Also: nearly all actives have a fitted effect of over 35% in size.
Potency is read from the fitted curve at half-maximal effect.

Compound	Potency	viability
NCC(=O)Nc1ccc(-n2nc(C(F)(F)F)cc2-c2ccc3c(ccc4ccccc43)c2)cc1	11.8 µM (active)	
COc1cc2c(NC3CCN(CC4CCCCC4)CC3)nc(N3CCCN(C(C)C)CC3)nc2cc1OCCCN1CCCCC1		104%
CC(C)N(CCCNC(=O)Nc1ccc(C(C)(C)C)cc1)C[C@H]1O[C@@H](n2ccc3c(N)ncnc32)[C@H](O)[C@@H]1O		93.2%
Cc1cnc(Nc2cccc(CN3CCOCC3)c2)nc1Nc1cccc(S(=O)(=O)NC(C)(C)C)c1	2.63 µM (active)	
C[C@@]1(c2cc(-c3cncnc3)c(F)cc2F)CCSC(N)=N1		111%
CCN(CCO)CCCC(C)Nc1ccnc2cc(Cl)ccc12 (stereo not given)		104%
CCCCOc1nc(N)c2c(n1)N(Cc1cccc(CN3CCCC3)c1)CC(=O)N2		111%
Nc1ncnc2c1c(-c1cccc(OCc3ccccc3)c1)cn2C1CC(CN2CCC2)C1 (stereo not given)	16.6 µM (active)	
Cc1nc(C(=O)NCC(=O)O)c(O)c2ccc(Oc3ccccc3)cc12		96.3%
OCCn1cc(-c2cnc3nnn(Cc4ccc5ncccc5c4)c3n2)cn1		101%
Cc1nnc(C(C)C)n1C1CC2CCC(C1)N2CCC(NC(=O)C1CCC(F)(F)CC1)c1ccccc1 (stereo not given)		109%
Cc1nn(C)c(COc2ccc(N3CCN(S(=O)(=O)N(C)C)CC3)cc2)c1-c1cccc2c(CCCOc3cccc4ccccc34)c(C(=O)O)n(CCN3CCOCC3)c12		112%
OC(c1ccc(-c2ccc(CN3CCN(Cc4ccncc4)CC3)cc2)c(F)c1)(C(F)(F)F)C(F)(F)F		101%
Cn1cncc1C(N)(c1ccc(Cl)cc1)c1ccc2c(c1)c(-c1cccc(Cl)c1)cc(=O)n2C (stereo not given)	14.8 µM (active)	
CN(C)N(C)C(=O)[C@@]1(Cc2ccccc2)CCCN(C(=O)[C@@H](Cc2c[nH]c3ccccc23)NC(=O)C(C)(C)N)C1		113%
CC(C)(C)NC(=O)Nc1cccc(Nc2ncc(F)c(NC(C)(C)CO)n2)c1	16.6 µM (active)	

Compound	Potency	viability
C=C1[C@H](CO)[C@@H](O)C[C@@H]1n1cnc2c(=O)[nH]c(N)nc21		117%
CNC(=O)c1ccc(N2C(=S)N(c3cnc(C#N)c(C(F)(F)F)c3)C(=O)C23CCC3)cc1F		98%
Cc1ccc2nc(NC(=O)CSc3nc4c(c(=O)n3-c3ccccc3)SCC4)sc2c1		114%
CC1(C)Cc2c(-c3ccccc3)c(-c3ccc(Cl)cc3)c(CC(=O)O)n2C1		104%
Cc1cc(Nc2ncnc3ccc(-c4ccc(CNCCS(C)(=O)=O)o4)cc23)ccc1Oc1ccn2ncnc2c1		75.4%
COc1cc2c(cc1OC)CN(CCc1ccc(NC(=O)c3cccc4c(=O)c5cccc(OC)c5[nH]c34)cc1)CC2		111%
O=C(O)Cn1nnc(-c2cc(N3CCC(Oc4cc(F)ccc4Br)CC3)no2)n1		127%
O=C(NC[C@H](O)CN1CCc2ccccc2C1)c1cc(NC2COC2)ncn1		97%
Cn1cc(-c2ccc3nnc(C(F)(F)c4ccc5ncccc5c4)n3n2)cn1		106%
CCNCc1nc2c(N)nc3ccccc3c2n1CC(C)(C)O		94.4%
COc1cccc(Nc2c(C(N)=O)cnc3c(C)cc(S(=O)(=O)c4cccc(C(=O)N(C)C)c4)cc23)c1		120%
C[C@H]1Oc2cc(cnc2N)-c2c(nn(C)c2C#N)CN(C)C(=O)c2ccc(F)cc21		98.3%
C=Cc1cc(O)cc2nc(-c3ccc(O)c(F)c3)oc12		113%
CC1(C)CCC(c2ccc(Cl)cc2)=C(CN2CCN(c3ccc(C(=O)NS(=O)(=O)c4ccc(N[C@H](CCN5CCOCC5)CSc5ccccc5)c(S(=O)(=O)C(F)(F)F)c4)cc3)CC2)C1	1.32 µM (active)	
CC(=O)N1CCN(CCOc2ccc(C3CCN(C4=Nn5c(nnc5C(F)(F)F)CC4)CC3)cc2)CC1	14.8 µM (active)	
CCN(c1cc(-c2ccc(CN3CCOCC3)cc2)cc(C(=O)NCc2c(C)cc(C)[nH]c2=O)c1C)C1CCOCC1		94.8%

Experiment: BET inhibitor-based combinations targeting novel dependencies in MECOM-rearranged (r) AML: OCI-AML3 cell line (AID 2202232);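 as to viability (% of control): plate controls were DMSO vehicle wells for no effect and wells without cells for full effect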
Conditions: CellTiter-Glo luminescence, 48 h; Potency: OCI-AML3 viability; series mostly up to 46 µM; viability (% of control): at the top concentration
Procedure, shortened: as §1

Compound	Potency	viability (% of control)
O=C(O)C[C@H](O)C[C@H](O)/C=C/c1c(C2CC2)nc2ccccc2c1-c1ccc(F)cc1	1.05 µM (active)	
CCc1nc(-c2cccc(C)c2)c(-c2ccnc(NC(=O)c3ccccc3)c2)s1	0.0093 µM (active)	
CC(C)N(CCCNC(=O)Nc1ccc(C(C)(C)C)cc1)C[C@H]1O[C@@H](n2cc(Br)c3c(N)ncnc32)[C@H](O)[C@@H]1O	23.5 µM (active)	
COc1cc(C)c(Sc2cnc(NC(=O)c3ccc(CNC(C)C(C)C)cc3)s2)cc1C(=O)N1CCN(C(C)=O)CC1 (stereo not given)	20.9 µM (active)	
Cc1cc(C)cc(NC(=O)Cc2ccc(OC(C)(C)C(=O)O)cc2)c1		96%
Cn1cc(-c2cnn3c(N)c(Br)c([C@@H]4CCCNC4)nc23)cn1	13.2 µM (active)	
CCOc1cc2c(c(F)c1OCC)C(=N)N(CC(=O)c1cc(N3CCOCC3)c(OC)c(C(C)(C)C)c1)C2	16.6 µM (active)	
CC(C)C(=O)Nc1ncc(-c2cc(C(F)F)nn2-c2c(Cl)cccc2Cl)s1	23.5 µM (active)	
